# The campaign covered roughly 39,000 compounds. About 3,300 (8.5%) were called active. This excerpt belongs to a sample that is enriched for actives.
# Tested on: HepG2
# Assay: cytotoxicity call (relative viability < 0.9)
# Settings: 10 µM
row,Structure (SMILES),cytotoxicity call
1,C[C@H]1CCCCO[C@@H](CN(C)Cc2ccc3c(c2)OCO3)[C@@H](C)CN([C@@H](C)CO)C(=O)c2cc(NS(=O)(=O)c3ccccc3)ccc2O1,inactive
2,COc1ccc(S(=O)(=O)N(C)C[C@@H]2OCCCC[C@H](C)Oc3ccc(NC(=O)CCC(F)(F)F)cc3C(=O)N([C@@H](C)CO)C[C@H]2C)cc1,inactive
3,O=C(CCCCCNC(=O)OCCCCO[C@@H]1C[C@H](c2ccc(C(F)(F)F)cc2)C=C(C(=O)N2CCN(Cc3ccc4c(c3)OCO4)CC2)O1)NO,inactive
4,CCS(=O)(=O)N1C[C@]2(C1)CN([C@H](CO)c1[nH]c3cc(ccc3c12)OC)S(=O)(=O)c1ccc(cc1)C,inactive
5,COc1ccc(S(=O)(=O)Nc2ccc3c(c2)CC(=O)N([C@@H](C)CO)C[C@@H](C)[C@H](CN(C)Cc2ccc(Cl)c(Cl)c2)O3)cc1,inactive
6,C[C@@H]1CN([C@H](C)CO)C(=O)c2cc(C3=CCCCC3)cnc2O[C@@H]1CN(C)C(=O)CN1CCOCC1,inactive
7,Cn1ccnc1C(=O)NCc1cnc2n1CCNCC2,inactive
8,Cc1ccc(S(=O)(=O)N(C)C[C@H]2OCCCC[C@@H](C)Oc3ccc(NC(=O)NC4CCCCC4)cc3C(=O)N([C@H](C)CO)C[C@@H]2C)cc1,inactive
9,Cc1cc2nc3ccc(N(C)C)cc3[s+]c2cc1N.[Cl-],active
10,C=C(C)C1CCC2(C)CCC3(C)C(CCC4C5(C)CCC(O)C(C)(C)C5CCC43C)C12 (configuration not stated),inactive
11,COc1ccc(S(=O)(=O)Nc2ccc3c(c2)C(=O)N([C@H](C)CO)C[C@@H](C)[C@H](CN(C)Cc2ccccc2)OCCCC[C@@H](C)O3)cc1,inactive
12,C[C@@H]1CN([C@H](C)CO)C(=O)Cc2cc(NC(=O)CCC(F)(F)F)ccc2O[C@H]1CN(C)Cc1ccc(Oc2ccccc2)cc1,active
13,O=C(C[C@H]1CC=CCC[C@H](Cc2ccc(F)cc2)C(=O)OC[C@H](Cc2ccccc2)NC1=O)NCCO,inactive
14,CCCN(C)C[C@@H]1OCCCC[C@H](C)Oc2ccc(NC(=O)Nc3ccc(F)cc3)cc2C(=O)N([C@@H](C)CO)C[C@@H]1C,inactive
15,O=C(/C=N/O)NCc1ccccn1,active
16,Cc1noc(C)c1S(=O)(=O)Nc1ccc2c(c1)C(=O)N([C@@H](C)CO)C[C@H](C)[C@H](CN(C)C(=O)NC1CCCCC1)O2,inactive
17,COc1ccc(CN(C)C[C@H]2OCCCC[C@@H](C)Oc3ccc(NC(=O)Nc4ccc(OC)cc4)cc3C(=O)N([C@H](C)CO)C[C@H]2C)cc1,active
18,C[C@H]1CN([C@@H](C)CO)C(=O)Cc2cc(NS(=O)(=O)c3ccc(Cl)cc3)ccc2O[C@H]1CN(C)Cc1ccc(C(F)(F)F)cc1,active
19,Cc1noc(C)c1S(=O)(=O)N(C)C[C@@H]1OCc2cn(nn2)CCCC(=O)N([C@@H](C)CO)C[C@H]1C,inactive
20,CCCCCCc1ccc(O)cc1O.Nc1c2ccccc2nc2ccccc12,active
21,Cc1ccc(S(=O)(=O)N(C)C[C@@H]2Oc3ccc(NS(C)(=O)=O)cc3CC(=O)N([C@@H](C)CO)C[C@H]2C)cc1,inactive

row,Structure (SMILES),cytotoxicity call
1,O=c1[nH]c(=S)[nH]nc1O,inactive
2,COCC(=O)Nc1ccc2c(c1)[C@@H]1C[C@H](CC(=O)N3CCOCC3)O[C@H](CO)[C@@H]1O2,inactive
3,COc1ccc(NC(=O)Nc2ccc3c(c2)CC(=O)N([C@@H](C)CO)C[C@H](C)[C@@H](CN(C)C(=O)Nc2ccc(C(F)(F)F)cc2)O3)cc1,inactive
4,Cc1noc(C)c1NC(=O)N(C)C[C@H]1OCCCC[C@H](C)Oc2ccc(NS(=O)(=O)c3ccccc3)cc2C(=O)N([C@@H](C)CO)C[C@@H]1C,inactive
5,C[C@H]1CN([C@@H](C)CO)C(=O)Cc2cc(NC(=O)Cn3cnnn3)ccc2O[C@H]1CN(C)C(=O)Nc1ccc(C(F)(F)F)cc1,inactive
6,C[C@@H]1CCCCO[C@@H](CN(C)Cc2ccc3c(c2)OCO3)[C@@H](C)CN([C@@H](C)CO)C(=O)c2cc(NC(=O)Nc3ccc4c(c3)OCO4)ccc2O1,active
7,C[C@@H]1CN([C@H](C)CO)C(=O)c2cccc(NS(=O)(=O)c3cccs3)c2O[C@@H]1CN(C)S(=O)(=O)c1ccc(F)cc1,inactive
8,CCS(=O)(=O)Nc1ccc2c(c1)C(=O)N(C)[C@@H]1CC[C@H](CC(=O)NCc3ccccc3F)O[C@H]1CO2,inactive
9,COc1ccc(S(=O)(=O)N(C)C[C@H]2Oc3c(NC(=O)Nc4cccc5ccccc45)cccc3C(=O)N([C@@H](C)CO)C[C@@H]2C)cc1,active
10,Cc1cc(Nc2ncc(Cl)c(Nc3ccccc3S(=O)(=O)C(C)C)n2)c(OC(C)C)cc1C1CCNCC1,active
11,O=C(O)C1(c2ccccc2)CCCC1,inactive
12,C[C@@H]1CCCCO[C@@H](CN(C)C(=O)C2CCCCC2)[C@H](C)CN([C@@H](C)CO)C(=O)c2cc(NS(=O)(=O)c3ccc(Cl)cc3)ccc2O1,inactive
13,C[C@@H]1CN([C@H](C)CO)C(=O)c2cc(NC(=O)Cn3cnnn3)ccc2O[C@@H]1CN(C)S(=O)(=O)c1cccs1,inactive
14,CC1(C)CC[C@]2(C(=O)O[C@@H]3O[C@H](CO[C@@H]4O[C@H](CO)[C@@H](O)[C@H](O)[C@H]4O)[C@@H](O)[C@H](O)[C@H]3O)CC[C@]3(C)C(=CC[C@H]4[C@@]5(C)CC[C@H](O[C@@H]6OC[C@H](O)[C@H](O)[C@H]6O)C(C)(C)[C@@H]5CC[C@]43C)[C@@H]2C1,inactive
15,COc1ccc2c3c(n(c2c1)C)[C@H](CO)N(C[C@]13CCN(CC1)Cc1cccc(c1)F)C(=O)Nc1ccc(cc1)F,active
16,C[C@@H]1CN([C@@H](C)CO[Si](C)(C)C(C)(C)C)C(=O)c2cc(NC(=O)Nc3ccccc3)ccc2O[C@@H](C)CCCCO[C@H]1CN(C)S(=O)(=O)c1ccc(F)cc1,active
17,C[C@H]1CN([C@@H](C)CO)C(=O)c2cc(NC(=O)Nc3ccc(C(F)(F)F)cc3)ccc2O[C@@H]1CN(C)S(C)(=O)=O,inactive
18,C[C@H]1CN([C@@H](C)CO)C(=O)c2cccc(NC(=O)c3nc4ccccc4s3)c2O[C@H]1CN(C)C(=O)Nc1ccc(C(F)(F)F)cc1,active
19,C[C@@H]1CN([C@H](C)CO)C(=O)c2cc(NC(=O)NC3CCCCC3)ccc2O[C@@H](C)CCCCO[C@@H]1CN(C)C(=O)NC1CCCCC1,inactive
20,c1ccc(-c2cc(-c3ccccc3)n(-c3ccccc3)n2)cc1,inactive
21,Cc1ccc(S(=O)(=O)N(C)C[C@H]2OCCCC[C@@H](C)Oc3ccc(NC(=O)NC4CCCCC4)cc3C(=O)N([C@@H](C)CO)C[C@H]2C)cc1,inactive

# Reference: the antibiotic and cytotoxicity screens of Wong et al. (2023)
